{"source": "ChEMBL document CHEMBL3988442", "about": "“University of Dundee, Small-Polar-MMV Screening Library” (2021)", "tested_on": "Leishmania donovani", "test": "Leishmania intramacrophage assay", "type": "functional, organism-based", "design": "scale not given: in the data most compounds retested in dose-response had high values", "note": "About 1,000 (1.4%) of roughly 69,000 compounds showed an effect of 50% or more. What follows is part of a selection rich in strong results, with near analogues and random picks from the rest.", "data": [{"compound": "CCOc1ccc(-c2c(-c3ccccc3)ncn2C2CCNC2)cn1", "note": "(stereo not given)", "values": [{"measurement": "Percent Effect", "setting": "30.3 µM, […]", "value": 76.3, "unit": "%"}]}, {"compound": "CCc1nc(CN2CCCN(c3ncnc4ccccc34)CC2)no1", "values": [{"measurement": "Percent Effect", "setting": "30 µM, 30.03 µM", "value": 55.68, "unit": "%"}]}, {"compound": "Cc1nc(C)n(CC2CN(c3ncnc4[nH]ccc34)CCO2)n1", "note": "(stereo not given)", "values": [{"measurement": "Percent Effect", "setting": "30 µM, 30.03 µM", "value": -5.028, "unit": "%"}]}, {"compound": "Cc1nc(C)n(CC2CCCN(c3ncnc4c3CCC4)C2)n1", "note": "(stereo not given)", "values": [{"measurement": "Percent Effect", "setting": "30 µM, 30.03 µM", "value": 28.07, "unit": "%"}]}, {"compound": "Cc1nc(CN2CCN(c3ncnc4ccccc34)CC2)no1", "values": [{"measurement": "Percent Effect", "setting": "30.3 µM, […]", "value": 19.7, "unit": "%"}]}, {"compound": "Cc1nc(C)n(CC2CCCN(c3ncnc4ccsc34)C2)n1", "note": "(stereo not given)", "values": [{"measurement": "Percent Effect", "setting": "30 µM, 30.03 µM", "value": 35.24, "unit": "%"}]}, {"compound": "CCc1nc(CN2CCCN(c3ncnc4ccsc34)CC2)no1", "values": [{"measurement": "Percent Effect", "setting": "30.3 µM, […]", "value": 27.83, "unit": "%"}]}, {"compound": "Cc1nc(C)n(CC2CCCN(c3ncnc4ccccc34)C2)n1", "note": "(stereo not given)", "values": [{"measurement": "Percent Effect", "setting": "30 µM", "value": 54.57, "unit": "%"}]}, {"compound": "Cc1nc(C)n(CC2CCCN(c3ncnc4sccc34)C2)n1", "note": "(stereo not given)", "values": [{"measurement": "Percent Effect", "setting": "30 µM, 30.03 µM", "value": -10.34, "unit": "%"}]}, {"compound": "Cc1nc(C)n(CC2CCCN(c3ncnc4[nH]ccc34)C2)n1", "note": "(stereo not given)", "values": [{"measurement": "Percent Effect", "setting": "30 µM, 30.03 µM", "value": 52.77, "unit": "%"}]}, {"compound": "COCC1CN(C(=O)COc2ccccc2C)Cc2ncn(C)c21.O=C(O)C(F)(F)F", "note": "(stereo not given)", "values": [{"measurement": "Percent Effect", "setting": "30.3 µM, […]", "value": 12.02, "unit": "%"}]}, {"compound": "Cc1ccc(CN2CCn3c(COc4cccnc4)cnc3C2C)o1.O=C(O)C(F)(F)F.O=C(O)C(F)(F)F", "note": "(stereo not given)", "values": [{"measurement": "Percent Effect", "setting": "30.3 µM, […]", "value": -4.64, "unit": "%"}]}, {"compound": "CCCn1cc(C(=O)N[C@H]2CC[C@H](n3cnnc3)CC2)c(C)n1", "values": [{"measurement": "Percent Effect", "setting": "30.3 µM, […]", "value": 11.19, "unit": "%"}]}, {"compound": "O=C(O)C(F)(F)F.O=S(=O)(c1cccs1)N1CC[C@H]2[C@H]1CCN2c1ncccn1", "values": [{"measurement": "Percent Effect", "setting": "30.3 µM, […]", "value": -1.813, "unit": "%"}]}, {"compound": "Cc1ccc(CN2C[C@@H]3CN(CC4CCOCC4)CCO[C@@H]3C2)s1.O=C(O)C(F)(F)F.O=C(O)C(F)(F)F", "values": [{"measurement": "Percent Effect", "setting": "30.3 µM, […]", "value": 24.65, "unit": "%"}]}, {"compound": "Cc1csc(CN2C[C@@H]3CN(S(C)(=O)=O)CCO[C@@H]3C2)n1", "values": [{"measurement": "Percent Effect", "setting": "30.3 µM, […]", "value": 20.2, "unit": "%"}]}, {"compound": "Cc1csc(CN2C[C@@H]3CN(CC4CCOCC4)CCO[C@@H]3C2)n1", "values": [{"measurement": "Percent Effect", "setting": "30.3 µM, […]", "value": 53.9, "unit": "%"}]}, {"compound": "Cc1nc(C(=O)N2CCCC2c2cncc(CN3CCCC3)n2)co1", "note": "(stereo not given)", "values": [{"measurement": "Percent Effect", "setting": "30.3 µM, […]", "value": 16.43, "unit": "%"}]}, {"compound": "COc1ccc(CC(=O)N2CCCC(n3nc(C)cc3C)C2)cc1F", "note": "(stereo not given)", "values": [{"measurement": "Percent Effect", "setting": "30 µM", "value": 18.37, "unit": "%"}]}, {"compound": "Cc1[nH]/c(=N\\C(=O)c2csc(NCC(C)C)n2)sc1C", "values": [{"measurement": "Percent Effect", "setting": "30 µM, 30.03 µM", "value": 87.72, "unit": "%"}]}, {"compound": "CCN(CC)C(=O)CCCNC(=O)c1csc(NC2CC2)n1", "values": [{"measurement": "Percent Effect", "setting": "30.3 µM, […]", "value": -2.373, "unit": "%"}]}, {"compound": "Cc1[nH]/c(=N\\C(=O)c2csc(NC3CCCC3)n2)sc1C", "values": [{"measurement": "Percent Effect", "setting": "30.3 µM, […]", "value": 100.1, "unit": "%"}]}, {"compound": "Cc1[nH]/c(=N\\C(=O)c2csc(NC3CC3)n2)sc1C", "values": [{"measurement": "Percent Effect", "setting": "30 µM, 30.03 µM", "value": 70.25, "unit": "%"}]}, {"compound": "CC(C)CNc1nc(C(=O)/N=c2\\[nH]nc(C(C)(C)C)s2)cs1", "values": [{"measurement": "Percent Effect", "setting": "30 µM, 30.03 µM", "value": -9.293, "unit": "%"}]}, {"compound": "CC(C)(C)[S+]([O-])CCNC(=O)c1csc(NC2CC2)n1", "note": "(stereo not given)", "values": [{"measurement": "Percent Effect", "setting": "30.3 µM, […]", "value": -31.46, "unit": "%"}]}, {"compound": "Cc1cs/c(=N/C(=O)c2csc(NCC(C)C)n2)[nH]1", "values": [{"measurement": "Percent Effect", "setting": "30.3 µM, […]", "value": 8.971, "unit": "%"}]}, {"compound": "CN1CCN(C(=O)CCc2cc(Br)cs2)CC1", "values": [{"measurement": "Percent Effect", "setting": "30.3 µM, […]", "value": 1.944, "unit": "%"}]}, {"compound": "O=C(Cc1ccsc1)N1CCN(CC2CC2)c2ncccc2C1.O=C(O)C(F)(F)F", "values": [{"measurement": "Percent Effect", "setting": "30.3 µM, […]", "value": 13.41, "unit": "%"}]}, {"compound": "CC(C)c1cc(C(F)(F)F)n2nc(C3CCN(S(C)(=O)=O)C3)cc2n1", "note": "(stereo not given)", "values": [{"measurement": "Percent Effect", "setting": "30.3 µM, […]", "value": 14.63, "unit": "%"}]}, {"compound": "COc1ccc2[nH]cc(C(=O)N3C[C@@H](O)[C@H](N4CCOCC4)C3)c2c1", "values": [{"measurement": "Percent Effect", "setting": "30.3 µM, […]", "value": 10.77, "unit": "%"}]}, {"compound": "COc1ccccc1OCc1cc(C(=O)N2CCOCC2CO)n[nH]1", "note": "(stereo not given)", "values": [{"measurement": "Percent Effect", "setting": "30.3 µM, […]", "value": 28.86, "unit": "%"}]}, {"compound": "CCc1ccc(CN(Cc2ccccc2)CC(C)CO)nc1", "note": "(stereo not given)", "values": [{"measurement": "Percent Effect", "setting": "30.3 µM, […]", "value": 7.862, "unit": "%"}]}, {"compound": "CC(C)OCCN1CCN(C(C)c2nc(C3CC3)no2)CC1", "note": "(stereo not given)", "values": [{"measurement": "Percent Effect", "setting": "30 µM", "value": 6.668, "unit": "%"}]}, {"compound": "COCCN1CCN(C(C)c2nc(C3CC3)no2)CC1", "note": "(stereo not given)", "values": [{"measurement": "Percent Effect", "setting": "30 µM", "value": -7.952, "unit": "%"}]}, {"compound": "CC(c1nc(C2CC2)no1)N1CCN(CCS(C)(=O)=O)CC1", "note": "(stereo not given)", "values": [{"measurement": "Percent Effect", "setting": "30.3 µM, […]", "value": 50.3, "unit": "%"}]}, {"compound": "Clc1snnc1CN1CCN(c2nccs2)CC1", "values": [{"measurement": "Percent Effect", "setting": "30.3 µM, […]", "value": -11.24, "unit": "%"}]}, {"compound": "COc1ccccc1CC(=O)NS(C)(=O)=O", "values": [{"measurement": "Percent Effect", "setting": "30 µM, 30.03 µM", "value": 11.96, "unit": "%"}]}, {"compound": "COc1ccccc1CC(C)CC(=O)NC(C)C", "note": "(stereo not given)", "values": [{"measurement": "Percent Effect", "setting": "30.3 µM, […]", "value": 59.88, "unit": "%"}]}, {"compound": "COc1ccccc1CC(C)CC(=O)N(C)Cc1cc(C)on1", "note": "(stereo not given)", "values": [{"measurement": "Percent Effect", "setting": "30.3 µM, […]", "value": 6.655, "unit": "%"}]}, {"compound": "COc1ccccc1CC(C)CC(=O)NS(=O)(=O)C(C)C", "note": "(stereo not given)", "values": [{"measurement": "Percent Effect", "setting": "30.3 µM, […]", "value": 63.27, "unit": "%"}]}, {"compound": "CCC(CC(=O)NS(=O)(=O)C(C)C)c1ccccc1", "note": "(stereo not given)", "values": [{"measurement": "Percent Effect", "setting": "30.3 µM, […]", "value": -1.743, "unit": "%"}]}, {"compound": "COc1ccccc1CC(C)CC(=O)O", "note": "(stereo not given)", "values": [{"measurement": "Percent Effect", "setting": "30.3 µM, […]", "value": 41.22, "unit": "%"}]}, {"compound": "Cc1cc(NC(=O)NCC(c2ccccc2)N2CCOCC2)n(C)n1", "note": "(stereo not given)", "values": [{"measurement": "Percent Effect", "setting": "30 µM", "value": 18.5, "unit": "%"}]}, {"compound": "C1CC(CN2CCO[C@H]3[C@H](OCC4CC4)CC[C@@H]32)CCO1.O=C(O)C(F)(F)F", "values": [{"measurement": "Percent Effect", "setting": "30 µM, 30.03 µM", "value": 5.211, "unit": "%"}]}, {"compound": "Cc1ccc(NC(=O)CC2Cn3ncnc3NC2=O)cc1C", "note": "(stereo not given)", "values": [{"measurement": "Percent Effect", "setting": "30.3 µM, […]", "value": 22.77, "unit": "%"}]}, {"compound": "CN1CCOCC12CCN(c1ccc(C#N)cc1)CC2.O=C(O)C(F)(F)F", "values": [{"measurement": "Percent Effect", "setting": "30.3 µM, […]", "value": 14.66, "unit": "%"}]}, {"compound": "COc1ccc(C2CCCN2C(=O)c2csc(NC(C)=O)n2)cc1", "note": "(stereo not given)", "values": [{"measurement": "Percent Effect", "setting": "30 µM, 30.03 µM", "value": 22.16, "unit": "%"}]}, {"compound": "Cc1cc(C(=O)NCCc2nc3c(s2)CCCC3)n(C)n1", "values": [{"measurement": "Percent Effect", "setting": "30.3 µM, […]", "value": 29.87, "unit": "%"}]}, {"compound": "O=C1CCc2cc(-c3csc(CCN4CCOC4=O)n3)c(F)cc2N1", "values": [{"measurement": "Percent Effect", "setting": "30.3 µM, […]", "value": -11.05, "unit": "%"}]}, {"compound": "CC(C)c1nc(C2CCCN(C(=O)c3ccc4c(c3)COC4)C2)no1", "note": "(stereo not given)", "values": [{"measurement": "Percent Effect", "setting": "30 µM", "value": 33.04, "unit": "%"}]}]}
